The results in this text go back to PubChem BioAssay (NCATS).

The structures appear in SMILES notation. Where “and” joins values, the source holds several entries; their conditions need not be identical. Identical values can stand only once. Records with an inconclusive call do not appear. A number with no mark means an inactive call. Calls of active or inactive are those of the source. Calls follow the shape of the dose curve; as a rule, active = well fitted curve in the direction sought with a large enough effect; inconclusive = small, poorly fitted or top-dose-only effect, or another doubt; inactive = no such curve, though single readings can be large; an effect the other way counts as inactive or inconclusive.

One assay concerns C33A. The assay can be described thus: Primary qHTS to identify gynecologic anti-cancer compounds using libraries of approved drugs and bioactive compounds (AID 1345084). Also: nearly all actives have a fitted effect of over 55% in size. The settings on record: Gynecologic cancer cell panel viability, ATPlite luminescence, 48 h; series mostly up to 57.5 µM. In short, it runs like this:
(§1)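 Luminescence from the ATPlite ATP-monitoring reagent indicates viable cell number; lower signal means cytotoxicity. Cells received compound 16 h after seeding and were exposed for 48 h across five concentrations.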
A general note: Quantitative high-throughput screening tests each substance at several concentrations.

A further assay concerns Es-2. The assay is described as above. The settings on record: Gynecologic cancer cell panel viability, ATPlite luminescence, 48 h; series mostly up to 57.5 µM. An outline of the steps: as §1
Background: In ATP-based viability assays light output follows the ATP content of the culture.

For another assay, the system named is Hek293T. The assay is described as above. As to conditions: Gynecologic cancer cell panel viability, ATPlite luminescence, 48 h, control line for the selectivity index; series mostly up to 57.5 µM. In short, it runs like this: as §1
The next assay relates to JEG-3. The description is as above. As to conditions: Gynecologic cancer cell panel viability, ATPlite luminescence, 48 h; series mostly up to 57.5 µM. In short, it runs like this:
as §1

The test system of the next assay is PA-1. The description is as above. The settings on record: Gynecologic cancer cell panel viability, ATPlite luminescence, 48 h; series mostly up to 57.5 µM. An outline of the steps: as §1
A further assay has as its system SKOV3. The description is as above. The settings on record: Gynecologic cancer cell panel viability, ATPlite luminescence, 48 h; series mostly up to 57.5 µM. An outline of the steps:
as §1

The subject of the next assay is Tov-21-G. The description is as above. The settings on record: Gynecologic cancer cell panel viability, ATPlite luminescence, 48 h; series mostly up to 57.5 µM. An outline of the steps:
as §1

A further assay has as its system OV90. The assay is described as above. As to conditions: Gynecologic cancer cell panel viability, ATPlite luminescence, 48 h; series mostly up to 57.5 µM. An outline of the steps: as §1
The next assay deals with CAOV3. The assay is described as above. As to conditions: Gynecologic cancer cell panel viability, ATPlite luminescence, 48 h; series mostly up to 57.5 µM. In short, it runs like this: as §1
The subject of a further assay is CASKI. The description is as above. As to conditions: Gynecologic cancer cell panel viability, ATPlite luminescence, 48 h; series mostly up to 57.5 µM. An outline of the steps: as §1
A further assay deals with HeLa. The description is as above. As to conditions: Gynecologic cancer cell panel viability, ATPlite luminescence, 48 h; series mostly up to 57.5 µM. In short, it runs like this: as §1
In the next assay the test system is Tov112D. The description is as above. As to conditions: Gynecologic cancer cell panel viability, ATPlite luminescence, 48 h; series mostly up to 57.5 µM. An outline of the steps:
as §1

Assay [1] is described as follows: qHTS assay to identify inhibitors of the type 1 interferon - major histocompatibility complex class I in skeletal muscle: Counter screen cell viability and HiBit confirmation (AID 1347412). As to all read-outs here: nearly all actives have a fitted effect of over 60% in size. The settings on record: iHSKM muscle cells + IFN-b, HiBiT or CellTiter-Glo, 24 h; for activity change, negative = inhibition: at 45.9 µM (top of the series). In short, it runs like this: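 After 24 h with human IFN-beta (4 ng/ml) and compound titrations (top 46 uM final, 1:3, 12 points), HLA-B HiBit myoblasts were lysed for either Nano-Glo HiBiT luminescence or CellTiter Glo viability on paired plates.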
% is scaled to controls: 0 for no effect and ±100 for the full control effect; potency is read from the fitted curve at half-maximal effect.

As for `C[C@@H]1COCCN1c1cc(C2(S(C)(=O)=O)CC2)nc(-c2cccc3[nH]ccc23)n1`, the Potency in the assay on C33A was 4.47 µM (active); with Es-2 it was 3.16 µM (active); in the assay with Hek293T it was 7.94 µM (active); in the assay on JEG-3, 7.08 µM (active); with PA-1, 11.2 µM (active); in the assay on SKOV3 it was 3.16 µM (active). Further, in the assay with Tov-21-G, the Potency is 1.78 µM (active).

Take `C[C@@H]1O[C@@H](O[C@H]2[C@H](O[C@H]3[C@H](O[C@H]4CC[C@@]5(C)C(CC[C@]6(C)C5CC=C5[C@@H]7CC(C)(C)CC[C@]7(C(=O)O[C@@H]7O[C@H](CO)[C@@H](O[C@@H]8O[C@@H](C)[C@H](O)[C@@H](O)[C@H]8O)[C@H](O)[C@H]7O)CC[C@]56C)C4(C)C)OC[C@H](O)[C@@H]3O)O[C@H](CO)[C@@H](O)[C@@H]2O)[C@H](O)[C@H](O)[C@H]1O` (some centres not stated): the activity change, negative = cytotoxicity with C33A is -22.7% [at 6.55 µM]; in the assay with Es-2, -47.2% [at 6.55 µM]; with OV90 it was -0.139% [at 6.55 µM].

With `COc1ccc(F)cc1-c1cc(NC(=O)[C@@H]2CCCNC2)ncc1Cl`, the Potency result with CAOV3 and in the assay on JEG-3 was “inactive” throughout. The Potency in the assay with CASKI was 0.891 µM (active); with Es-2, 0.794 µM (active); with HeLa, 0.708 µM (active); in the assay on Hek293T it was 0.398 µM (active); with PA-1, 0.355 µM (active); with Tov112D it was 0.708 µM (active).

Take `O=C(c1ccccc1)c1ccc2nc(NC(=O)c3csc(C4CCN(c5ncnc6ccsc56)CC4)n3)[nH]c2c1`: the Potency in the assay with C33A was 15.8 µM (active); in the assay on Hek293T, 8.91 µM (active); in the assay on OV90 it was 17.8 µM (active); in the assay on Tov112D, 12.6 µM (active). Also, the Potency entry with JEG-3 is “inactive”.

On to `CCOc1cc(N2CCC(O)CC2)ccc1Nc1ncc2c(n1)N(C1CCCC1)CCC(=O)N2C`, for which the Potency entry with C33A, in the assay with JEG-3 and with Tov112D was “inactive” throughout. Further, the Potency in the assay on SKOV3 is 8.91 µM (active).

As for `CCCCNc1ncc2c(-c3ccc(CN4CCN(C)CC4)cc3)cn(C3CCC(O)CC3)c2n1` (configuration not stated), the Potency result in the assay on C33A, in the assay with Hek293T and in the assay with JEG-3 was “inactive” throughout. Also, the Potency was 1.78 µM (active) in the assay on HeLa; 6.31 µM (active) in the assay on PA-1; 3.55 µM (active) in the assay on SKOV3; 7.94 µM (active) in the assay with Tov-21-G; 3.94 µM (active) and 14 µM (active) in assay [1] (HiBiT); 7.01 µM (active) in assay [1] (Viability).

For `COc1ccc(C(=O)Nc2ncc(-c3ccc(C(=O)O)cc3)s2)cc1`, the Potency in the assay on CAOV3 was 6.31 µM (active); in the assay with CASKI it was 17.8 µM (active); with Es-2, 31.6 µM (active); in the assay with HeLa, 7.08 µM (active); with JEG-3, 15.8 µM (active); in the assay on OV90 it was 10 µM (active). The Potency in the assay with Tov-21-G and in the assay with Tov112D was 14.1 µM (active) each time.

In the case of `CC(=O)NCC(=O)N1C2CCC1c1cc(Nc3ncc(C(F)(F)F)c(NC4CCC4)n3)ccc12` (configuration not stated), the Potency entry in the assay on C33A and in the assay with JEG-3 was “inactive” each time. The Potency with Es-2 is 14.1 µM (active); with Hek293T, 3.98 µM (active); in the assay with Tov-21-G, 8.91 µM (active).

As to `CN1CCC(Nc2nc(Nc3ccc(Oc4ccccc4)cc3)c3c(=O)[nH]cc(Br)c3n2)CC1`, the Potency result in the assay with C33A, in the assay on Hek293T, in the assay with JEG-3, in the assay on OV90, in the assay on Tov-21-G and in the assay on Tov112D was “inactive” in each case.

As for `CC[C@H](C)[C@H](NC(=O)[C@H]([C@@H](C)CC)N(C)C(C)=O)C(=O)N[C@H](C(=O)N[C@@H](CC(C)C)C(=O)[C@@]1(C)CO1)[C@@H](C)O`, the Potency in the assay on C33A, in the assay on HeLa and in the assay with Tov112D was 0.1 µM (active) throughout. The Potency result in the assay on JEG-3 is “inactive”.

`CC(=O)c1cc(C(=O)N[C@@H](C)Cn2ccc(-c3ccc(C#N)c(Cl)c3)n2)[nH]n1`: the Potency entry in the assay with CAOV3, with CASKI, in the assay on Es-2, with HeLa, with JEG-3 and with PA-1 was “inactive” throughout. The Potency entry in the assay on Tov-21-G and in the assay on Tov112D was “inactive” each time.

In the case of `CC(C)c1c2cc(-c3ccnc(NC4CCC(NC5CCOCC5)CC4)n3)ccc2nn1C` (configuration not stated), the Potency entry in the assay with CAOV3 and in the assay with JEG-3 was “inactive” in each case. Moreover, the Potency is 0.631 µM (active) in the assay on CASKI; 0.316 µM (active) with Es-2; 0.708 µM (active) in the assay on HeLa; 0.355 µM (active) in the assay with PA-1; 0.398 µM (active) in the assay with Tov112D; 0.249 µM (active) in [1] (HiBiT). Also, the activity change, negative = inhibition in assay [1] (Viability) was -6.54%.

As to `O=C(NCc1ccc(S(=O)(=O)c2cc(F)cc(F)c2)cc1)c1ccc2nccn2c1`, in the assay on CAOV3, the Potency was 0.316 µM (active).

Turning to `COc1cc(N2CCC(N3CCN(C)CC3)CC2)ccc1Nc1ncc(Cl)c(-c2c[nH]c3ccccc23)n1`, the Potency was 11.2 µM (active) in the assay with CAOV3; 8.91 µM (active) in the assay on CASKI; 8.91 µM (active) with HeLa; 15.8 µM (active) in the assay with OV90; 3.98 µM (active) in the assay with SKOV3; 8.91 µM (active) in the assay with Tov-21-G. In the assay with Tov112D, the Potency was 20 µM (active). Besides, in the assay on Es-2, the Potency result is “inactive”.

Regarding `COc1cc2nc(N3CCCC3)nc(NCCCCCN3CCCC3)c2cc1OC`, the Potency in the assay on C33A was 15.8 µM (active); with HeLa it was 25.1 µM (active); in the assay on Hek293T, 15.8 µM (active); in the assay on OV90, 25.1 µM (active); with PA-1, 6.31 µM (active); in the assay on SKOV3, 12.6 µM (active).

`CC(C)c1cc(C(=O)N2CC[C@H](NC(=O)C3CC3)C2)n[nH]1`: the Potency entry with CAOV3, in the assay on CASKI, in the assay with Es-2, in the assay on HeLa, with Hek293T and in the assay with JEG-3 was “inactive” each time. Further, the Potency result with OV90, in the assay with PA-1, with SKOV3, with Tov-21-G and in the assay on Tov112D was “inactive” throughout.

As for `CC(C)c1cc(CNc2nc(Nc3cc(C4CC4)[nH]n3)cc(N3CCN(C)CC3)n2)on1`, the Potency with CAOV3 was 0.282 µM (active); in the assay on CASKI, 2.82 µM (active); in the assay with Es-2, 7.94 µM (active); in the assay on HeLa, 0.251 µM (active); with Hek293T, 2 µM (active); in the assay with OV90 it was 3.16 µM (active). Moreover, the Potency was 0.398 µM (active) in the assay on PA-1, 1 µM (active) with SKOV3, 5.01 µM (active) with Tov112D and 1.98 µM (active) in [1] (HiBiT). Further, the activity change, negative = inhibition in assay [1] (Viability) was 6.65%.

In the case of `CCC1C(=O)OC23C=C[C@@H]4C(C(=O)O)=CO[C@H](O[C@@H]12)[C@@H]43` (some centres not stated), the Potency result in the assay with CAOV3, in the assay with CASKI, with Es-2, in the assay on HeLa, in the assay on Hek293T and in the assay with JEG-3 was “inactive” each time. For the same compound, the Potency entry with OV90, in the assay on PA-1 and in the assay with SKOV3 was “inactive” in each case.
